# “And” between values parts separate entries of the source, which are not always exact repeats. Equal entries are not always repeated. Records with an inconclusive call do not appear. Entries that show only a call come without a potency. More than one record can exist for a structure, and the calls need not agree. The source made the active and inactive calls. Unless noted, the call rests on the fitted dose curve.
# What was measured:
# [1] = molecular target: Nuclear receptor subfamily 1 group I member 3 (Homo sapiens) (UniProt Q14994); assay: qHTS assay to identify small molecule agonists of the constitutive androstane receptor (CAR) signaling pathway (AID 1224839; active means well fitted curve in the direction sought with a large enough effect in the repeat runs; an effect the other way counts as inactive or inconclusive; further: nearly all actives have a fitted effect of over 15% in size; further: potency means the concentration at half of the fitted maximal effect;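 on activation: HepG2 cells stably carrying human CAR and a CYP2B6 luciferase reporter; series mostly up to about 92 µM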)
# Method in brief: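 HepG2 cells stably expressing hCAR and a CYP2B6-2.2kb luciferase reporter were treated with compounds at 15 concentrations plus 0.75 uM PK11195 (final) for 24 h at 37 C; luminescence was read after ONE-Glo addition.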
# [2] = qHTS assay to identify small molecule antagonists of the estrogen related receptor signaling pathway with the pleiotropic PPARgamma coactivator (PGC) from Tox21 10K library - cell viability counter screen (AID 1224840; active means well fitted cell-killing curve with a large enough effect in the repeat runs, not every such curve was filed as active; further: nearly all actives have a fitted effect of over 40% in size)
# Method in brief: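 Seeded PGC/ERR cells (2,000/well, 6 h, 37 C/5% CO2) get compound by pin tool; 17.5 h incubation at 37 C; CellTiter-Fluor added, 30 min, fluorescence measured.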
# [3] = qHTS assay to identify small molecule antagonists of the estrogen related receptor signaling pathway with the pleiotropic PPARgamma coactivator (PGC) from Tox21 10K library (AID 1224841; call rule not given here; further: actives are mostly falling curves and most rising ones were filed inactive; nearly all actives have a fitted effect of over 50% in size; further: potency means the concentration at half of the fitted maximal effect)
# Method in brief: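 Test chemicals dissolved in DMSO were applied to pre-incubated (6 h) PGC/ERR cells at 2,000 cells/well for an 18 h, 37 C treatment; reporter luminescence was then read using One-Glo.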
# [4] = qHTS assay to identify small molecule agonists of the estrogen related receptor signaling pathway with the pleiotropic PPARgamma coactivator (PGC) from Tox21 10K library (AID 1224842; active means well fitted curve in the direction sought with a large enough effect in the repeat runs; an effect the other way counts as inactive or inconclusive; further: nearly all actives have a fitted effect of over 15% in size)
# Method in brief: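 Luminescence from One-Glo (30 min, room temperature) measured after PGC/ERR cells had 18 h at 37 C with pinned compound (23 nL in DMSO). Cells had been seeded at 2,000 per well and pre-incubated 6 h.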
# [5] = molecular target: Thyrotropin receptor (Homo sapiens) (UniProt P16473); assay: qHTS assay to identify small molecule agonists of the thyroid stimulating hormone receptor (TSHR) signaling pathway (AID 1224843); further: nearly all actives have a fitted effect of over 45% in size
# Method in brief: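 Agonist activity read as cAMP rise via d2/cryptate HTRF competition, 1 h room-temperature detection, in HEK293 cells expressing TSHR. Fifteen-point titrations, each run in triplicate, with a 30 min room-temperature incubation beforehand.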
# [6] = qHTS assay to identify small molecule agonists of the hypoxia (HIF-1) signaling pathway - cell viability counter screen (AID 1224844); further: nearly all actives have a fitted effect of over 50% in size
# Method in brief: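 HRE-bla ME-180; 0.5% dFBS; cpd 17 h, 37C, 5% CO2; CellTiter-Glo lum., 30 min RT, post-FRET read, same wells.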
# [7] = qHTS assay to identify small molecule agonists of H2AX (AID 1224845; active means well fitted activation curve with a large enough effect in the signal ratio in the repeat runs, not every such curve was filed as active; the % refers to the signal ratio)
# Method in brief: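 Phospho-H2AX Ser139 measured by HTRF (ex 320 nm; em 665 and 620 nm) after 24 hr antibody incubation. Compounds, 15 concentrations, 0.76% DMSO, were applied to CHO-K1 cells for 3hr at 37C before lysis.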
# [8] = qHTS assay to identify small molecule agonists of the hypoxia (HIF-1) signaling pathway (AID 1224846; active means well fitted activation curve with a large enough effect in the signal ratio in the repeat runs, not every such curve was filed as active; the % refers to the signal ratio)
# Method in brief: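 Reporter induction in HRE-bla ME-180 cells is taken as agonism: cells sit 5 hrs after plating, receive compounds or DMSO only, incubate 17 hrs at 37C under 5% CO2, and are loaded with CCF4-AM for beta-lactamase FRET measurement.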
# [9] = qHTS assay to identify small molecule agonists of H2AX - cell viability counter screen (AID 1224847); further: top concentration of the series differs between compounds; nearly all actives have a fitted effect of over 30% in size
# Method in brief: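 Wild-type CHO-K1 cells (10% FBS medium) were plated overnight at 37C, exposed to compounds at 15 concentrations for 3 hr at 37C (0.76% DMSO final), and viability was read as CellTiter-Glo luminescence after 30 min at room temperature.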
# [10] = qHTS assay to identify small molecule antagonists of the estrogen related receptor (ERR) signaling pathway from Tox21 library (AID 1224848; active means well fitted curve in the direction sought with a large enough effect in the repeat runs; an effect the other way counts as inactive or inconclusive; further: nearly all actives have a fitted effect of over 50% in size; further: potency means the concentration at half of the fitted maximal effect)
# Method in brief: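 Luciferase luminescence (ONE-Glo, 30 min room temperature) was the read-out. Cells of the NTP-supplied ERR line, 2,000 per well, were given 6 h at 37 C before compound addition in DMSO and 18 h exposure at 37 C.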
# Sequence of Thyrotropin receptor (Homo sapiens) (P16473 whole entry, looked up): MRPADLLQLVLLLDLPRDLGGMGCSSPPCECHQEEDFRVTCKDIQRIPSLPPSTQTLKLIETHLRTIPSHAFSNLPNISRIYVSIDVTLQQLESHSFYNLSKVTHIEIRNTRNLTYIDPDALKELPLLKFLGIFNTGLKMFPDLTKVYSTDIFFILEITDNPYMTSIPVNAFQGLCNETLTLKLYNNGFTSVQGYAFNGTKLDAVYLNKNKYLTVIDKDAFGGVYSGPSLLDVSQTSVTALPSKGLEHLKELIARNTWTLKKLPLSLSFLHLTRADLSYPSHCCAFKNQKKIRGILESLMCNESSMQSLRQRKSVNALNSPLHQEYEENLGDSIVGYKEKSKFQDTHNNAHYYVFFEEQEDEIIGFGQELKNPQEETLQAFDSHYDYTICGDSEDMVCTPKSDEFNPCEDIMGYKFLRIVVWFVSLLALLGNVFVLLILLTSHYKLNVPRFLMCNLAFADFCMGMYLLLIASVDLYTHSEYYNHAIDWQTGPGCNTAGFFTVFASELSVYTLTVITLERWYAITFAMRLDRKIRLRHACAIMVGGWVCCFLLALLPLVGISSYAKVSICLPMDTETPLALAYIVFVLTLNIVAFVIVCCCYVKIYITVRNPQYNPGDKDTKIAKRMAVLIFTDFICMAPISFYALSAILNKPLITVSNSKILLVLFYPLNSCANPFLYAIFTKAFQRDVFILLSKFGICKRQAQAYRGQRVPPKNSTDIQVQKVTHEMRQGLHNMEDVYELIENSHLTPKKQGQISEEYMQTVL
# Sequence of Nuclear receptor subfamily 1 group I member 3 (Homo sapiens) (Q14994 whole entry, looked up): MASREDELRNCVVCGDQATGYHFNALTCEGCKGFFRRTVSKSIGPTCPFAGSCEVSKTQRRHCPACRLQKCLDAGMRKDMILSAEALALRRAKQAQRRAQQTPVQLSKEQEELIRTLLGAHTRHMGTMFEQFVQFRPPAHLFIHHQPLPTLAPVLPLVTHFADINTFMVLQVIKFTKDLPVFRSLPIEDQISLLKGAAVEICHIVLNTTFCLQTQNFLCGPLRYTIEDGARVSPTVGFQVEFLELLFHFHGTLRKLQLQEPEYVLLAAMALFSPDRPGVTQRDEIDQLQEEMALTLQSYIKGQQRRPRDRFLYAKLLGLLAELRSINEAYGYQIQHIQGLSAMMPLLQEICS
SMILES,Potency [1],Potency [2],Potency [3],outcome [4],Potency [5],Potency [6],Potency [7],outcome [8],Potency [9],Potency [10]
CC(C)(C)OOC(C)(C)C,inactive,inactive,inactive,inactive,inactive,inactive,inactive,inactive,inactive,inactive
Cc1cc(Cl)ccc1O,inactive,inactive,–,–,inactive,inactive,inactive,–,–,–
CC(C)C1(C)N=C(c2nc3ccccc3cc2C(=O)O)NC1=O (stereo not given),inactive,inactive,inactive,inactive,inactive,inactive,inactive,inactive,inactive,inactive
COC(=O)NS(=O)(=O)c1ccc(N)cc1,inactive,inactive,inactive,inactive,inactive,inactive,inactive,inactive,inactive,inactive
Nc1ccccc1C(=O)O,inactive,inactive,inactive,inactive,inactive,inactive,inactive,–,inactive,inactive
Cc1ccc(N)cc1N,53 µM (active),inactive,inactive,inactive,–,inactive,–,–,inactive,inactive
BrCCBr,inactive,inactive,inactive,inactive,inactive,inactive,inactive,inactive,inactive,inactive
CC(C)NC(=O)N1CC(=O)N(c2cc(Cl)cc(Cl)c2)C1=O,inactive,inactive,30.6 µM (active) and inactive,inactive,inactive,inactive,–,inactive,inactive,inactive
CC(C)(C)C(O)(CCc1ccc(Cl)cc1)Cn1cncn1 (stereo not given),inactive,inactive,55.1 µM (active),inactive,–,inactive,inactive,inactive,–,61.9 µM (active) and 61.1 µM (active)
Nc1ccc(Oc2ccc(N)cc2)cc1,inactive,inactive,inactive,inactive,inactive,inactive,inactive,–,inactive,inactive
CC(Br)C(=O)O (stereo not given),inactive,inactive,–,–,inactive,inactive,inactive,inactive,inactive,–
Clc1ccccc1Cl,inactive,inactive,–,–,inactive,inactive,inactive,inactive,inactive,–
c1cc2c3c(cccc3c1)CC2,inactive,inactive,–,–,inactive,inactive,inactive,inactive,inactive,–
CC(=O)C=C(C)C,inactive,inactive,inactive,inactive,inactive,inactive,inactive,–,inactive,inactive
CCCCOC(=O)c1ccccc1C(=O)OCCCC,inactive,inactive,inactive,inactive,–,inactive,–,–,inactive,inactive
COCCl,inactive,inactive,inactive,inactive,inactive,inactive,–,–,inactive,inactive
CON(C)C(=O)Nc1ccc(Cl)c(Cl)c1,61.4 µM (active) and 54.5 µM (active),inactive,inactive,inactive,inactive,inactive,–,inactive,inactive,inactive
O=c1[nH]c(=O)[nH]c(=O)[nH]1,inactive,inactive,inactive,inactive,inactive,inactive,inactive,inactive,inactive,inactive
CN=C=S,inactive,inactive,inactive,inactive,inactive,inactive,–,inactive,inactive,inactive
CN(C)CCO,inactive,inactive,inactive,inactive,inactive,inactive,–,inactive,inactive,inactive
CCC(C)(CC)c1cc(NC(=O)c2c(OC)cccc2OC)on1,inactive,inactive,30.7 µM (active) and inactive,inactive,–,inactive,inactive,inactive,inactive,54.6 µM (active) and 46.7 µM (active)
O=C(NC(=O)c1c(F)cccc1F)Nc1cc(Cl)c(OC(F)(F)C(F)C(F)(F)F)cc1Cl (stereo not given),inactive,inactive,inactive,inactive,inactive,inactive,–,–,inactive,–

# From PubChem BioAssay (Tox21)
